Out of some 59,000 compounds screened, about 6,500 (11%) were called active. Inconclusive results (about 15%) are left out. Cut-off read from the data, not from the text of the source: active = max dye-equivalent concentration above about 10 nM; inconclusive = mostly about 1.1 nM to 9.6 nM; inactive = weaker than that. The list comes from a sample in which actives are over-represented; it also holds similar structures and randomly drawn compounds.
test: qHTS Assay for Spectroscopic Profiling in A350 Spectral Region; details: Compound autofluorescence, 340/450 nm, Alexa 350 dye-equivalents; active compounds read high

| Compound | max dye-equivalent concentration |
| --- | --- |
| CCOc1cccc(NC(=O)CC#N)c1 | inactive |
| O=c1c(-c2cc(F)cc(F)c2)nc2cnc(Oc3ccccc3)nc2n1C[C@H]1CCCO1 | 15 nM (active) |
| COc1ccccc1CNc1ncncc1-c1cccnc1 | inactive |
| CC(CN1CCCCC1)OC(=O)c1ccccc1Cl (stereo not given) | inactive |
| O=C(CSc1nc(-c2ccco2)cc(C(F)(F)F)n1)NCc1cccs1 | inactive |
| COc1cc(OC)cc(-c2nc3nc(C)c(CCC(=O)NCc4ccco4)c(C)n3n2)c1 | inactive |
| Cc1csc(NC(=O)NC2(C(F)(F)F)Oc3ccccc3O2)n1 | 100 nM (active) |
| CCOC(=O)CCCNC(=O)CN1C(=O)NC(CCc2ccccc2)C1=O (stereo not given) | inactive |
| O=C(NC1CC2CCCC(C1)N2C(=O)N1CCCCC1)C1CCCCC1 (stereo not given) | inactive |
| O=C1NC(=O)[C@@](Cc2ccccc2)(c2cccnc2)N1 | inactive |
| O=C(Oc1ccc(-c2nc(-c3ccccn3)no2)cc1)c1ccccc1 | inactive |
| CC[C@@H]1Cc2cc(O)ccc2C2=C1c1ccc(O)cc1C[C@H]2CC | 260 nM (active) |
| Cc1ccc(-n2c(SCC(=O)Nc3ccc4c(c3)OCO4)nnc2-c2ccoc2C)cc1 | inactive |
| CC(=O)NCCc1ccc(S(=O)(=O)N(C)C2CCS(=O)(=O)C2)cc1 (stereo not given) | inactive |
| CC(C)c1nnc(NC(=O)C2CCCN2S(=O)(=O)c2ccc(Cl)cc2)s1 (stereo not given) | inactive |
| O=C(COc1ncnc2ccccc12)NC(=O)NCc1ccccc1 | inactive |
| CC(=O)N1CCN(C(=O)c2cccc(S(=O)(=O)Nc3ccc(C)cc3)c2)CC1 | inactive |
| N#Cc1cccc(-c2nc3cnc(N4CCNCC4)nc3n(C3CC3)c2=O)c1 | 350 nM (active) |
| COc1ccc(-n2c(=O)c(-c3cn(C)c4ccccc34)nc3cnc(OC)nc32)cc1 | inactive |
| O=C(NCCc1ccccn1)c1ccc(COc2ccccc2)o1 | inactive |
| CC(=O)O[C@]1(C(C)=O)CC[C@@H]2[C@@H]3C=C(C)C4=CC(=O)CC[C@@]4(C)[C@H]3CC[C@]21C | inactive |
| O=c1[nH]nc(CSCc2ccccc2Cl)[nH]1 | inactive |
| Oc1c(Br)cc(CN(Cc2cc(Br)c(O)c(Br)c2)C2CCCCC2)cc1Br | inactive |
| CCSC1=C(C#N)C(=O)n2c1cc1c2CCCC1 | inactive |
| Cc1nc(N2CCN(c3ncccn3)CC2)c2oc3ccccc3c2n1 | inactive |

| Compound | max dye-equivalent concentration |
| --- | --- |
| CCOC(=O)N1CCN(CC(=O)c2ccc3c(c2)CCN3)CC1 | 17 nM (active) |
| O=C1CN(C(=O)COC(=O)C2CC(=O)N(Cc3ccco3)C2)c2ccccc2N1 (stereo not given) | inactive |
| CC(C)c1ccc(-c2nn[nH]n2)cc1 | inactive |
| Cc1cc(C(F)(F)F)n2ncc(-c3ccccc3)c2n1 | 12 nM (active) |
| Cc1oc2nc(SCC(=O)NCc3cccnc3)nc(N)c2c1C | inactive |
| Cc1cc(C)c2c(c1)c(C)cc1nnc(SCC(=O)NCc3ccco3)n12 | inactive |
| Cc1ccc(-c2noc(CN3CCN(Cc4ccccc4)CC3)n2)cc1 | inactive |
| Cn1c(=O)n(C)c2cc(CNc3ccc(N4CCOCC4)c(C(=O)O)c3)ccc21 | 22 nM (active) |
| COc1ccc(Oc2ncc3nc(C)c(=O)n(-c4ccccc4)c3n2)cc1 | inactive |
| O=C(NCc1ccccn1)c1c(O)c2c([nH]c1=O)CCCC2 | inactive |
| CCOc1cc2[nH]c(=S)n(CCCN3CCCC3=O)c(=O)c2cc1OCC | inactive |
| CC(=O)c1ccc(NC(=O)N[C@@H](Cc2ccccc2)C(=O)O)cc1 | inactive |
| O=c1cc(-c2ccc(O)c(O)c2)oc2cccc(O)c12 | inactive |
| CCOc1ccccc1N=C1NC(=O)CS1 | inactive |
| Cc1cc(NC(=O)Cn2nc(C(F)(F)F)c3c2CCCC3)no1 | inactive |
| CCCCCn1c(SCCC(C)C)nc2c1c(=O)[nH]c(=O)n2C | inactive |
| Cc1nc2cnc(N3CCNCC3)nc2n(Cc2ccc(F)cc2)c1=O | 110 nM (active) |
| CCOCCN(C=O)c1cccc(OC)c1 | inactive |
| CC(=O)N1CCC2(CC1)CCN(c1ccncc1)CC2 | inactive |
| O=C(Nc1nc2cc3c(cc2s1)OCCO3)c1cccc(S(=O)(=O)N2CCOCC2)c1 | 15 nM (active) |
| COCCn1c(=O)c(CCc2ccccc2)nc2cnc(N3CCNCC3)nc21 | 60 nM (active) |
| CN1C(=O)c2ccc(NC(=O)C3CCCCC3)cc2C1=O | 320 nM (active) |
| O=c1c(CCc2ccccc2)nc2cncnc2n1C1CC1 | inactive |
| CCOC(=O)N1CCC(NC(=O)Cc2cn(C)c3ccccc23)CC1 | inactive |
| CN(C)CCCn1c(N)c(C#N)c2nc(C#N)c(C#N)nc21 | 620 nM (active) |
